Measured values as given in the supplement of paper PMC10849652.
Targets with a hit are over-represented here; the source holds about 7,900 in all. About 0.6% of all pairs of compound and target were hits.

Assays:
Test in all cases: log2 fold change, soluble protein after heating vs DMSO (PISA); higher = thermal stabilisation; K562 cells, 10 uM, 30 min; active = over 0.2 and 3.5 SD of the protein, either way, in both replicates (recomputed)
[1] = compound: C1=CC=C(C=C1)[C@H](COC2=CC3=C(C=C2)NC(=O)N3)NC(=O)C4=CC=CN(C4=O)CC5=CC(=C(C=C5)F)F
In short: (§1)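 Soluble protein was defined as the supernatant after 21,000xg for 90 min. It came from K562 cells at 2×10^6 cells/mL given 10 μM compound for 30 min, heated in aliquots for 3 min across 48°C-58°C, pooled, and extracted in PBS with 0.5% NP-40 at 4°C, and was quantified by TMTpro 16plex LC-MS/MS with equalised channel sums. Thermal stability against control samples, from duplicates, is reported as log2 fold change.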

[2] = compound: CC1=C(SC2=C1C(=N[C@H](C3=NN=C(N32)C)CC(=O)N)C4=CC=C(C=C4)Cl)C
In short: as §1

[3] = compound: c1ccc([C@@H]2C[C@H]2NC2CCNCC2)cc1
In short: as §1

[4] = compound: CC1=C2C(=CC=C1)N=C(N(C2=O)C3=CC=CC=C3C)CN4C=NC5=C(N=CN=C54)N
In short: as §1

[5] = compound: Cc1sc2c(c1C)C(c1ccc(Cl)cc1)=N[C@@H](CC(=O)OC(C)(C)C)c1nnc(C)n1-2
In short: as §1

Measured: log2 fold change

ADD1 isoform 4 (UniProt P35611)
Sequence of UniProt P35611 (P35611 whole entry, looked up): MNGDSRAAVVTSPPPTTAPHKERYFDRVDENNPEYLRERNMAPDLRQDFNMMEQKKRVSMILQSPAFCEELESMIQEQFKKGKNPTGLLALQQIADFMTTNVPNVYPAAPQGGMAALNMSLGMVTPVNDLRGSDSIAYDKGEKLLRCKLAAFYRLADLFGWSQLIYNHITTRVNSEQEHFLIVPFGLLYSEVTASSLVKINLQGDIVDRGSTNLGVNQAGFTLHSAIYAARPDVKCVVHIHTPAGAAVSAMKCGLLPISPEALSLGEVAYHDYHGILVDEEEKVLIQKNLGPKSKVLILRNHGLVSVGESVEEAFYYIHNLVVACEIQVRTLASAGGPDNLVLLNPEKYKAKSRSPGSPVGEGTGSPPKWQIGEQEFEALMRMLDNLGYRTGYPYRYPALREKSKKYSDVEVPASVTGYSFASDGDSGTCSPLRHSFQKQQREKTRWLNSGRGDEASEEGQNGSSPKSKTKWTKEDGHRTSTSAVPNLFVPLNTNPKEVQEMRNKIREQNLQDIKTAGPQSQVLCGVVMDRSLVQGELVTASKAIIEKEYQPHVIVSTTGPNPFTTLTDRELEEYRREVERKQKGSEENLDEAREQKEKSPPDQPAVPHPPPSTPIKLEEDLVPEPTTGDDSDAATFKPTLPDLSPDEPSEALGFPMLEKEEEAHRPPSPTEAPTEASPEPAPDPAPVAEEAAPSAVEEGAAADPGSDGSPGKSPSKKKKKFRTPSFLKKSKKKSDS
inactive: [1] -0.03 | [2] 0.04 | [3] 0.217

BDH2 (UniProt Q9BUT1)
Sequence of UniProt Q9BUT1 (Q9BUT1 whole entry, looked up): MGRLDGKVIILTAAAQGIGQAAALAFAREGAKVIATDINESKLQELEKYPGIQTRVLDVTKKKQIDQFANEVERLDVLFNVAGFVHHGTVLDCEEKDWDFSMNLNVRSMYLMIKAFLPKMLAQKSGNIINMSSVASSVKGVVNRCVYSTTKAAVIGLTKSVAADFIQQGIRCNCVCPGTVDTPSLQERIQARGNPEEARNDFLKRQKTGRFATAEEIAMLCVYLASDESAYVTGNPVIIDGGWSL
inactive: [1] -0.033 | [2] 0.087 | [4] -0.213 | [3] 0.12

ACVR1 (UniProt Q04771)
inactive: [2] 0.061 | [4] 0.041 | [5] -0.218 | [3] 0.072

ASB6 (UniProt Q9NWX5)
inactive: [1] -0.065 | [4] 0.178

ANGEL1 (UniProt Q9UNK9)
Sequence of UniProt Q9UNK9 (Q9UNK9 whole entry, looked up): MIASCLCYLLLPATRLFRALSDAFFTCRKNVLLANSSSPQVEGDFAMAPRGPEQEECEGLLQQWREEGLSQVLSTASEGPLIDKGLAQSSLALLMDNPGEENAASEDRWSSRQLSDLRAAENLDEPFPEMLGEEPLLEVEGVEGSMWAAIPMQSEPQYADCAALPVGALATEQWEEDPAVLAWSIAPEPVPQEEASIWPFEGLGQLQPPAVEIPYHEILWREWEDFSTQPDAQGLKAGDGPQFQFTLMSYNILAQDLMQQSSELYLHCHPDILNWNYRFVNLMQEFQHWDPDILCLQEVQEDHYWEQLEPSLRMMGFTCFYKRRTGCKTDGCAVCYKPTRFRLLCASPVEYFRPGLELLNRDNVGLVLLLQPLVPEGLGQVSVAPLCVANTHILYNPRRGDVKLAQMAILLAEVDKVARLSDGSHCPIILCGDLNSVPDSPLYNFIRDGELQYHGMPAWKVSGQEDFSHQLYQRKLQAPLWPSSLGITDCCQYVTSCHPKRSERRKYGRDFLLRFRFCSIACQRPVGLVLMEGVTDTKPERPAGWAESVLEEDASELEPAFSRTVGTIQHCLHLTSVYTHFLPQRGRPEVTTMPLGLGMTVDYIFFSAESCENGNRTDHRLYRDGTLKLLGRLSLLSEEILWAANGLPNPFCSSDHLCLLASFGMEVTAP
inactive: [1] -0.256 | [4] -0.172 | [5] -0.042

ACACB (UniProt O00763)
inactive: [1] -0.044 | [2] -0.053 | [4] 0.025 | [5] 0.084 | [3] 0.007

ACSM3 (UniProt Q53FZ2)
Sequence of UniProt Q53FZ2 (Q53FZ2 whole entry, looked up): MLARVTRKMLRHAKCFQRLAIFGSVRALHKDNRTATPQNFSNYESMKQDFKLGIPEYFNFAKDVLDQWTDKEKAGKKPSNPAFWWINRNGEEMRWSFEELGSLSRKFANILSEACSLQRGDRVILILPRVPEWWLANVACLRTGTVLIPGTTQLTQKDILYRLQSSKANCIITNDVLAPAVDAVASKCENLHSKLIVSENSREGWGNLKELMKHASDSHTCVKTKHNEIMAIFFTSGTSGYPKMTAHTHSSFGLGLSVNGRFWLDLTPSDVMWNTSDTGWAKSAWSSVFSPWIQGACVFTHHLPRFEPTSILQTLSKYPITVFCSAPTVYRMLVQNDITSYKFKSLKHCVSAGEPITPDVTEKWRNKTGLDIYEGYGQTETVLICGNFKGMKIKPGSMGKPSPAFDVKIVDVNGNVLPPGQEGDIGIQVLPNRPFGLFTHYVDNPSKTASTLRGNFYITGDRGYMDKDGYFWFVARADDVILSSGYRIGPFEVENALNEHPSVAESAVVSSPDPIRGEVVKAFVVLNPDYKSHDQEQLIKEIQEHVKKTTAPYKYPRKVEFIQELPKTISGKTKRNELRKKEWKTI
inactive: [1] -0.046 | [2] -0.051 | [4] 0.091 | [5] -0.03 | [3] -0.029

BRMS1 (UniProt Q9HCU9)
inactive: [5] -0.011

ALDH2 isoform 2 (UniProt P05091)
Sequence of UniProt P05091 (P05091 whole entry, looked up): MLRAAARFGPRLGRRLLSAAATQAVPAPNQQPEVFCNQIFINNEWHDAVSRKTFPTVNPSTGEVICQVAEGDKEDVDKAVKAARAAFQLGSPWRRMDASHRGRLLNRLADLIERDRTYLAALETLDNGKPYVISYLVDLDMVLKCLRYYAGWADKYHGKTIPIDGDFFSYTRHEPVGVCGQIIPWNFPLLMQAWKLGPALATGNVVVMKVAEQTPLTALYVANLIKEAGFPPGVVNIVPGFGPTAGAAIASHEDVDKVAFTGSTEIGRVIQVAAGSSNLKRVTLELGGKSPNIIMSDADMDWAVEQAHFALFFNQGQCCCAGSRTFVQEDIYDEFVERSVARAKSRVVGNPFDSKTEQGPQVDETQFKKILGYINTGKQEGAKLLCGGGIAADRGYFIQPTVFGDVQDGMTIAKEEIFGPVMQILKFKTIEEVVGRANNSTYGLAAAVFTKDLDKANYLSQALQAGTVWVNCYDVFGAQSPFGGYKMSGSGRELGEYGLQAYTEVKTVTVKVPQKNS
inactive: [1] -0.092 | [4] 0.379 | [5] 0.074

AP4S1 (UniProt Q9Y587)
Sequence of UniProt Q9Y587 (Q9Y587 whole entry, looked up): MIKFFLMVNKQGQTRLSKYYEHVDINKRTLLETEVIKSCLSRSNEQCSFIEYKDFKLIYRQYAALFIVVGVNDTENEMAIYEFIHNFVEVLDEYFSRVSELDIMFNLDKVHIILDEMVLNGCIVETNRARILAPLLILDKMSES
inactive: [1] -0.077 | [2] 0.133 | [4] 0.069 | [3] 0

BAP18 isoform 3 (UniProt Q8IXM2)
Sequence of UniProt Q8IXM2 (Q8IXM2 whole entry, looked up): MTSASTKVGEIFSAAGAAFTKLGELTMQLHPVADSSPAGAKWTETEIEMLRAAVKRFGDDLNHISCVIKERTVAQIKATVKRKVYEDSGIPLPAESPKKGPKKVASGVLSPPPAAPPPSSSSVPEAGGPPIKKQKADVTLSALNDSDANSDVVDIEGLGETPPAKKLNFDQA
inactive: [5] 0.041

AP2S1 (UniProt M0QZ21)
inactive: [5] -0.014

AFDN isoform 1 (UniProt P55196)
Sequence of UniProt P55196 (P55196 whole entry, looked up): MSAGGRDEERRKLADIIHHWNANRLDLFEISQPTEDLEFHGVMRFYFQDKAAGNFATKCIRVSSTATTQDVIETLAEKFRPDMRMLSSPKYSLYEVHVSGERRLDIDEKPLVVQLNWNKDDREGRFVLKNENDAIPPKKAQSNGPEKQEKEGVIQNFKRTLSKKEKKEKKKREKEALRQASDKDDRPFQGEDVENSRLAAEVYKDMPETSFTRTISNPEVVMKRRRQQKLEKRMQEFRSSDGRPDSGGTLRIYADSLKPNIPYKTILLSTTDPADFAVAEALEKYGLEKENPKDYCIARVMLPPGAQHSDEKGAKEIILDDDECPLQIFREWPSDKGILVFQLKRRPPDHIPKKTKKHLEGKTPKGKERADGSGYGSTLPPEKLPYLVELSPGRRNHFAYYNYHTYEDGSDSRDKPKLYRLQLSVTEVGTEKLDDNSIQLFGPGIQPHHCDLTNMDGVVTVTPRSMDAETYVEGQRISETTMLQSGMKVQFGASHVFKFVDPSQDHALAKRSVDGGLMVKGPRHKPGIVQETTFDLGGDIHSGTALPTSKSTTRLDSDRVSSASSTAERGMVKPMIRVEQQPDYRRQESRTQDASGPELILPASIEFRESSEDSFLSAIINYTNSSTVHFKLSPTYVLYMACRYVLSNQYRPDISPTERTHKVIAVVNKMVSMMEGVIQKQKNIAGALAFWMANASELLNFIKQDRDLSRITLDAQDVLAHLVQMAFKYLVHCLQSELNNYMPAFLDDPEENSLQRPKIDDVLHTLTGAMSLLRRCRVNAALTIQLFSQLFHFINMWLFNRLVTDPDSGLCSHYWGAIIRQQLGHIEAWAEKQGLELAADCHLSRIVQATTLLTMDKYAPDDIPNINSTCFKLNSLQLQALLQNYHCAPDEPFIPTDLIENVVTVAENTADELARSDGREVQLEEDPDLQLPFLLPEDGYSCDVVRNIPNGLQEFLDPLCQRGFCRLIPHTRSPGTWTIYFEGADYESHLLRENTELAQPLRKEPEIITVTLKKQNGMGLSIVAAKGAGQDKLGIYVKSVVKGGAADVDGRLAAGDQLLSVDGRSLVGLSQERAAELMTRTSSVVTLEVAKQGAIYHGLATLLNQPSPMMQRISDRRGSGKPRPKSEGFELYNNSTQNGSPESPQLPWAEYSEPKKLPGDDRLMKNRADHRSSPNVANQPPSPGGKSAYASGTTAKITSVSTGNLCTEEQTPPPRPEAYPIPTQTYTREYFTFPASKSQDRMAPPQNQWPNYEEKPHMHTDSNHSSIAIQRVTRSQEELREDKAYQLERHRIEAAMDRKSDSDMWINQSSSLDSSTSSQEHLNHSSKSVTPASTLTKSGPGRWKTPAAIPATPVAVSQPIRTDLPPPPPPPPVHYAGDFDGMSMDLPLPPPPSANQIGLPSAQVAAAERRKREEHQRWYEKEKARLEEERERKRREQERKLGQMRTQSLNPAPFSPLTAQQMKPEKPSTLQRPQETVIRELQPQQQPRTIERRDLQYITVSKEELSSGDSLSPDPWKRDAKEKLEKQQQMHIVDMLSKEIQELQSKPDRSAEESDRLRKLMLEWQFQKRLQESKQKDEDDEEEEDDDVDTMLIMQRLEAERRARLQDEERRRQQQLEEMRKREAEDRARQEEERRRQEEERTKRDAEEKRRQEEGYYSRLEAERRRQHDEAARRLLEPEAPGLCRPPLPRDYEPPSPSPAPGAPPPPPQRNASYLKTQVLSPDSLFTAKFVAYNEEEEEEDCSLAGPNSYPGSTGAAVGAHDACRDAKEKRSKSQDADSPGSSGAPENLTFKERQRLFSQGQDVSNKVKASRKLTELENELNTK
inactive: [1] 0.038 | [2] -0.119 | [4] 0.029 | [3] 0.177
